# Results: PubChem BioAssay (Tox21)
# “And” between values parts separate entries of the source, which are not always exact repeats. Equal entries are not always repeated. Results filed as inconclusive are left out. Where a call stands in place of a potency, no number is given. The source made the active and inactive calls. The call rests on the fitted dose curve.
# Experiment: qHTS assay for small molecule disruptors of the mitochondrial membrane potential - cell viability (AID 720634); further: nearly all actives have a fitted effect of over 20% in size;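 on activity change, negative = cytotoxicity: human HepG2 liver cancer cells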
# Conditions: HepG2 viability, ATP luminescence (CellTiter-Glo), 1 h; series mostly up to 83.2 µM; activity change, negative = cytotoxicity: at the top concentration
# Procedure, shortened: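 Cytotoxicity was quantified from ATP content by CellTiter-Glo luminescence in the same wells as the MMP dye read-out. HepG2 (2,000 cells/well) were plated overnight and exposed to compounds for 1 hr at 37 C.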
# Potency means the concentration at half of the fitted maximal effect.
Structure (SMILES),Potency,"activity change, negative = cytotoxicity"
CCCCOC(=O)COC(=O)c1ccccc1C(=O)OCCCC,inactive,
CC(C)(C#N)N=NC(C)(C)C#N,inactive,
c1ccc(C2CO2)cc1 (configuration not stated),inactive,
CC(C)Nc1nc(Cl)nc(NC(C)C)n1,inactive,
CC(C)CON=O,inactive,
Clc1cccc(Cl)c1,inactive,
CCCCCCCCCCCCCl,inactive,
COP(=S)(OC)Oc1ccc(Sc2ccc(OP(=S)(OC)OC)cc2)cc1,61.1 µM (active),
Nc1ncn[nH]1,inactive,
CC(C)(O)C#N,inactive,
NC(=O)CN1CCCC1=O,inactive,
CCNc1nc(Cl)nc(NC(C)(C)C#N)n1,inactive,
O=C1CCCO1,inactive,
CCCCCCCC[N+](C)(CCCCCCCC)CCCCCCCC,27.3 µM (active) and 54.5 µM (active),
CN(C)c1nc(=O)n(C2CCCCC2)c(=O)n1C,inactive,
Cn1c(-c2ccccc2)cc(-c2ccccc2)[n+]1C,inactive,
N#CCCCCC#N,inactive,
C[C@]12CCC(=O)C=C1CC[C@@H]1[C@@H]2CC[C@@]2(C)[C@H]1CC[C@]2(C)O,inactive,
Clc1ccc(C(Cl)(Cl)Cl)cc1,inactive,
O=P(OCCCl)(OCCCl)OCCCl,inactive,
CC[n+]1c(-c2ccccc2)c2cc(N)ccc2c2ccc(N)cc21,inactive,
CCOP(=O)(OCC)OCC,inactive,
COc1ccc(O)c(C(C)(C)C)c1,,2.33% (inactive)
CN(C)c1ccccc1,inactive,
CCC1(c2ccc(N)cc2)CCC(=O)NC1=O (configuration not stated),inactive,
CCOP(=S)(OCC)SCn1c(=O)oc2cc(Cl)ccc21,54.5 µM (active),
CC(C)=CC1C(C(=O)OCc2cccc(Oc3ccccc3)c2)C1(C)C (configuration not stated),inactive,
